The record followed here is ChEMBL document CHEMBL3988442, “University of Dundee, Small-Polar-MMV Screening Library” (2021).

This assay deals with AMP-activated protein kinase, AMPK (Homo sapiens) (UniProt P54646+O43741+P54619+Q9UGJ0+Q9Y478+Q13131+Q9UGI9). Nature of the assay: AMP-dependent Kinase enzyme assay. An in vitro enzyme assay that detects ADP turnover that is directly proportional to AMPK activity. This uses naive AMPK that is activated during the assay with MK-8722. In kind it is functional. On the set-up: scale not given: direction of the effect not stated beside the values. The following applies: 30 µM.
With `Cc1ccc(S(=O)(=O)Cc2nsc(N(C)C)n2)c(C)c1`, the Percent Effect is -0.477%.
On to `COC(=O)c1ccc(N(C(=O)c2cscn2)C(C)C)c(C)c1`, for which the Percent Effect is -0.314%.
On to `CN(CCNC(=O)Nc1nccs1)Cc1ccc(F)cc1`, for which the Percent Effect was -0.57%.
Under `CC(CN1CCOCC1)NC(=O)N1CCCC1` (centres undefined) stands 12.9%.
As to `COc1cc(NCCCSc2nnc(C)s2)ncn1`, the Percent Effect is 13.7%.
As for `CC(c1nc(C2CC2)no1)N1CCc2c(ncn2C2CC2)C1` (centres undefined), the figure is 11.4%.
Consider `Cc1ncsc1C(=O)N[C@@H](Cc1ccccc1)C(N)=O`, for which the Percent Effect amounted to 8.09%.
Under `CN1CCOC(CNCC(=O)NCCc2ccc3c(c2)OCCO3)C1` (centres undefined) stands -5.82%.
Turning to `COc1ccccc1Oc1ncccc1CNC(=O)C1COC(=O)N1` (centres undefined), the Percent Effect was -13.1%.
As for `COCCC(=O)N1CCCC(CCC(=O)NCc2cccc(OC)c2)C1` (centres undefined), the figure is 14.2%; as for `CCc1ncc2c(n1)CN(Cc1nc(-c3ccco3)oc1C)CC2`, -22.8%; as for `Cc1cc(C)n2cc(CN3CCC(N4CCN(C)C4=O)CC3)nc2n1`, 5.03%.
As for `CN1CCC(NC(=O)c2cc(Cl)cc(Br)c2O)C1=O` (centres undefined), the figure is 12.7%; as for `Cn1ccnc1CNC(=O)CC1CCCCO1` (centres undefined), -3.14%.
Take `Cc1cc(NC(=O)C2CCN(c3nnc(C)c(C)c3C#N)CC2)no1`: the Percent Effect was -48.4%.
Turning to `Cc1nccn1-c1cccc(N2CCC(OCC3CCCCO3)CC2)n1` (centres undefined), the Percent Effect was 6.51%.
Under `Cc1nc(CNC(=O)Nc2c(C)n[nH]c2C)cs1` stands -7.09%.
Under `CCc1ccccc1Nc1noc2c1CN(C(=O)c1ccn(C)n1)CC2` stands -1.29%; under `CN(C)c1nc(N)nc(CN2CCCC(c3ccccc3)CC2)n1` (centres undefined), -3.69%.
